# In the library only some 31% were active in any assay of this set; here they are far more common.
# CYP2C19 inh = blocks human cytochrome P450 2C19. inhibition, % at 5 µM. 21% of 96,000 active. CYP2C19 Supersomes, luciferin-H EGE luminescence, 30 min. P33261;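 active = CYP2C19 inhibition above a set limit at 5 µM in the primary screen, cut at about 50% in these data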;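 note: plate controls were negative control wells for no effect and 2.5 mM tranylcypromine positive control for full effect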
# PLAP act = human PLAP activation. purified PLAP enzyme, luminescent substrate read-out; stronger effect = higher value. 1.2% of 96,000 active. activation fold at 20 µM. AID 696. P05187; in the data active = activation fold above about 2
# Target sequence (P05187 whole entry, looked up): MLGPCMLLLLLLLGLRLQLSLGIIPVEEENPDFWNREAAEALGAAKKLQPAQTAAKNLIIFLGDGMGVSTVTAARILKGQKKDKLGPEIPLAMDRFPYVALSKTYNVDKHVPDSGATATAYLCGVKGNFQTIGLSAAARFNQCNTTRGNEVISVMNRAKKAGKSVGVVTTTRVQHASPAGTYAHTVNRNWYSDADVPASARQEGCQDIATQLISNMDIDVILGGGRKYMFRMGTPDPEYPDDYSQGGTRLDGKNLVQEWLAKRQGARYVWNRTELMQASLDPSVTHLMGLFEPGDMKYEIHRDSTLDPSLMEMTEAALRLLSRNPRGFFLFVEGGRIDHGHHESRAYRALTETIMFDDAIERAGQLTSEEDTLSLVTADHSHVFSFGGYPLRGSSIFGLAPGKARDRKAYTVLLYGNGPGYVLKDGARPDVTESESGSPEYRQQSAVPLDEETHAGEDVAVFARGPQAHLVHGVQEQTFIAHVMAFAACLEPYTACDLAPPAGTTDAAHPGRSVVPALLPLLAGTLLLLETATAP
# CYP2C19 activ = cytochrome P450 2C19 (human) activation | P33261 | recombinant CYP2C19, luciferin-H EGE luminescence; stronger effect = higher value; 0 = fully inhibited enzyme, 1 = untreated enzyme | activation factor at 5 µM | 96,000 tested, under 10 active;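 active = activation factor of at least 2 at 5 µM in the primary screen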;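 note: 0 = wells with 2.5 mM tranylcypromine and 1 = vehicle-only wells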
# CYP2C9 inh = blocks human cytochrome P450 2C9; AID 777; P11712; CYP2C9 Supersomes, luciferin-H conversion, luminescence; 20% of 96,000 active; inhibition, % at 5 µM;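 active = blocking of liver enzyme CYP2C9 beyond about 50% at 5 µM, limit read from the data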
# CYP2C9 act = increases human cytochrome P450 2C9 activity. P11712. recombinant CYP2C9, luciferin-H conversion, luminescence; stronger effect = higher value; factor 1 = untreated enzyme, 0 = blocked. activation factor at 5 µM. 1.4% of 96,000 active;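 active = activation factor of 2 or more for CYP2C9 at a 5 µM dose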;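 note: 0 = sulfaphenazole-blocked wells and 1 = vehicle-only wells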
# The depositor's hits bear a star; . = no result shown.
SMILES,CYP2C19 inh,PLAP act,CYP2C19 activ,CYP2C9 inh,CYP2C9 act
Cc1cc(CSc2ccccc2)ccc1NC(=O)c1ccc(Cl)c([N+](=O)[O-])c1,-21,1,1.2,-24,1.2
Cc1ccc(-c2nc(CS(=O)(=O)CC(=O)NC3CCCCC3C)c(C)o2)cc1 (stereo not drawn),22,1,0.8,27,0.7
COc1cc(COc2ccc3c(C)c(Cc4ccccc4)c(=O)oc3c2)cc(OC)c1OC,36,1,0.6,57*,0.4
CCOC(=O)Nc1nc(-c2ccccc2)c(C(=O)c2ccc(Cl)cc2)s1,73*,1.8,0.3,64*,0.4
CCN(CC)S(=O)(=O)c1cc(-c2nnc(-c3ccc(Br)cc3)o2)ccc1Cl,34,1.2,0.7,60*,0.4
Cc1ccc2nc(SCC(=O)NC(=O)NCc3ccco3)[nH]c2c1,80*,2*,0.2,71*,0.3
CC1CCC2(CC1)NC(=O)c1ccccc1O2 (stereo not drawn),93*,0.9,0.1,22,0.8
COc1ccccc1CC(=O)Nc1ccccc1C(=O)O,1,1,1,44,0.6
Cc1cccc(C(=O)O/N=C(\N)Cc2ccc([N+](=O)[O-])cc2)c1,84*,0.8,0.2,37,0.6
CN(C)S(=O)(=O)c1ccc(S(=O)(=O)N(CC(=O)Nc2ccccc2)Cc2ccco2)cc1,12,1,0.9,38,0.6
COc1ccccc1NC(=O)CNC(=O)c1ccccc1,66*,1,0.3,23,0.8
O=C(NCc1cccnc1)C1CC(=O)N(CCc2ccccc2)C1 (stereo not drawn),80*,1,0.2,1,1
O=C(c1cc(-c2ccc(Cl)c(Cl)c2)on1)N1CCN(c2ccccc2)CC1,-6,0.9,1.1,4,1
CC(=O)Cn1c(C(F)(F)F)nc2ccccc21,-13,1.1,1.1,-14,1.1
CCn1c(COc2ccc(C)cc2)nnc1SCC(=O)Nc1ccc(S(N)(=O)=O)cc1,7,0.9,0.9,22,0.8
COc1ccccc1N1C(=O)CC(N2CCc3ccccc32)C1=O (stereo not drawn),91*,1.3,0.1,-5,1.1
CCCc1ccc(-c2cc(NC(=O)CSc3n[nH]c(N)n3)n(-c3ccccc3)n2)cc1,33,1.9,0.7,58*,0.4
CCCc1nnc(SCC(=O)O)n1/N=C/c1ccc2c(c1)OCO2,-1,1.1,1,2,1
C=CCOC(=O)C1=C(C)NC(SCC(=O)N(CC)CC)=C(C#N)C1c1ccccc1 (stereo not drawn),97*,1.5,0,90*,0.1
O=C(COc1cccc2cccnc12)N1CCc2ccccc2C1,88*,1.1,0.1,-223,3.2*
CC(=O)/C(=N/Nc1cccc(Cl)c1)N1CCOCC1,72*,1.2,0.3,65*,0.4
CCOC1(C(F)(F)F)NC(=O)N(Cc2ccc(OC)cc2)C1=O (stereo not drawn),38,1,0.6,14,0.9
CCOC(=O)Cn1cnc2c(C#N)c3n(c2c1=O)CCCCC3,2,0.9,1,4,1
Cc1occc1C(=O)NCc1ccc2c(c1)OCO2,88*,0.9,0.1,26,0.7
O=C(NCc1cn(-c2ccccc2)nc1-c1ccccc1)c1cc([N+](=O)[O-])cc([N+](=O)[O-])c1,31,0.9,0.7,67*,0.3
SMILES,CYP2C19 inh,PLAP act,CYP2C19 activ,CYP2C9 inh,CYP2C9 act
CSc1cccc(NC(=O)Nc2ccc(Cl)cc2)c1,10,1,0.9,4,1
COC(=O)CN(c1c(C)cccc1C)S(C)(=O)=O,56*,1,0.4,1,1
CC(C)(C)N1CC2([N+](=O)[O-])CN(C(C)(C)C)CC([N+](=O)[O-])(C1)C2,13,0.9,0.9,6,0.9
CCOC(=O)c1cc(-c2ccc(N)cc2)sc1N,54*,0.8,0.5,59*,0.4
COc1ccc(C2C(C#N)=C(/N=C/N3CCN(C)CC3)OC3=C2C(=O)CC(C)(C)C3)cc1 (stereo not drawn),51*,1.6,0.5,53*,0.5
CCc1ccc(S(=O)(=O)N2CC(=O)Nc3ccccc32)cc1,74*,0.8,0.3,-68,1.7
CN(C)C(=O)Cn1cnc2c(cnn2-c2ccccc2Cl)c1=O,7,1.2,0.9,0,1
CC(=O)Nc1ccccc1C(=O)N1CCc2ccccc21,16,1.1,0.8,-18,1.2
COc1cc2c(cc1OC)C(=O)CC(C)S2 (stereo not drawn),1,1,1,-24,1.2
CCS(=O)(=O)n1nc(-c2ccccc2)cc1N,67*,0.8,0.3,7,0.9
O=C1c2ccncc2C(=O)N1Cc1cccc(Cl)c1,20,1,0.8,13,0.9
CON(C)c1nc(OCCNC(=O)COc2ccc(Cl)cc2C)nc(N(C)C)n1,36,1.4,0.6,51*,0.5
NC(=O)C1CCN(C2CC(=O)N(c3ccc(F)c(Cl)c3)C2=O)CC1 (stereo not drawn),-3,1,1,8,0.9
CCCc1nnc(SCC(=O)N2CCCC(C)C2)n1CC1CCCO1 (stereo not drawn),23,1,0.8,1,1
CSCCc1nc(SCC(=O)Nc2nnc(C)s2)[nH]c1C,-4,0.9,1,1,1
Clc1ccc(-c2nn3c(-c4ccccn4)nnc3s2)c(Cl)c1,35,1,0.7,29,0.7
COc1cccc(NC(=O)CC2COc3ccccc3O2)c1 (stereo not drawn),49,0.8,0.5,24,0.8
Cc1ccc(S(=O)(=O)Nc2nc3n(n2)C(c2ccc(Cl)cc2)CC(=O)N3)cc1 (stereo not drawn),-18,1.4,1.2,-12,1.1
CCOC(=O)C1=NN(c2ccccc2)C2(S1)SC(C(C)=O)=C(C)N2c1ccccc1 (stereo not drawn),-20,0.8,1.2,44,0.6
Cc1ccc(C(=O)Nc2cccc(C(=O)O)c2)cc1S(=O)(=O)N1CCOCC1,2,1,1,-12,1.1
O=C(Cn1ncc2c(=O)oc3ccccc3c21)NCC1CCCO1 (stereo not drawn),-5,0.8,1.1,-2,1
O=C(c1ccco1)N1CCN(C(c2ccccc2Cl)c2nnnn2Cc2ccco2)CC1 (stereo not drawn),10,1.6,0.9,27,0.7
O=C(Nc1nc2c(s1)C(=O)CCC2)c1ccccc1,41,0.9,0.6,53*,0.5
O=C(CSCc1cccc(F)c1)N1CCN(c2ccccc2)CC1,52*,1,0.5,58*,0.4
CCCCNC(=O)CSc1nnc(NC(C)=O)s1,12,0.9,0.9,5,0.9
Cc1ccc2c(c1)c1nc3ccccc3nc1n2CCN1CCOCC1,24,1.3,0.8,40,0.6
Cn1cc(C(=O)c2ccc(Cl)cc2Cl)cc1C(=O)O,-7,1,1.1,6,0.9
Cc1ccc(-c2cnc(-c3ccncc3)o2)cc1,98*,0.9,0,64*,0.4
